Measurements taken from PubChem BioAssay (Tox21).
Several values for one entry are separate records, joined by “and”; a condition that tells them apart may be missing. Equal values may be shown once. Results filed as inconclusive are left out. Entries that show only a call come without a potency. Where a structure was tested more than once in an assay, its records may differ in their call. Activity calls are given as the source filed them. Unless noted, calls follow the shape of the dose curve; as a rule, active = well fitted curve in the direction sought with a large enough effect in the repeat runs; inconclusive = weak or mixed curves; inactive = no such curve, though single readings can be large; an effect the other way counts as inactive or inconclusive.

How the values were obtained:
[1] = qHTS assay for small molecule agonists of the p53 signaling pathway (AID 651631; calls by dose curve; also: nearly all actives have a fitted effect of over 15% in size; also: potency is read from the fitted curve at half-maximal effect)
Outline: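 Quantitative high-throughput format: 4,000 p53RE-bla HCT-116 cells/well, 5 h pre-incubation, 16 h compound exposure at 37 °C, 2 h room-temperature substrate step, fluorescence intensity measured.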

[2] = qHTS assay for small molecules that induce genotoxicity in human embryonic kidney cells expressing luciferase-tagged ATAD5 (AID 651632); also: nearly all actives have a fitted effect of over 15% in size; also: potency is read from the fitted curve at half-maximal effect
Outline: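 Luminescence read-out: after 16 hr compound exposure at 37C, ATAD5-luciferase HEK293T cells received Amplite, 30 min RT, then CCD imaging. A rise in signal marks genotoxic stress.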

[3] = qHTS assay for small molecule agonists of the p53 signaling pathway - cell viability (AID 651633; calls by dose curve; also: nearly all actives have a fitted effect of over 30% in size; also: potency is read from the fitted curve at half-maximal effect)
Outline: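 Viability counter-read: CellTiter-Glo luminescence (30 min, room temperature) in the same p53RE-bla plates. These plates had been exposed to compounds for 16 h at 37 C.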

[4] = qHTS assay for small molecules that induce genotoxicity in human embryonic kidney cells expressing luciferase-tagged ATAD5 - cell viability (AID 651634; calls by dose curve; also: nearly all actives have a fitted effect of over 25% in size; also: potency is read from the fitted curve at half-maximal effect)
Outline: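 HEK293T ATAD5-luc cells, 2,000/well; compound 15.5 hr, 37C/5% CO2; CellTiter-Fluor 30 min, 37C; fluorescence read.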

[5] = qHTS assay for small molecule disruptors of the mitochondrial membrane potential - cell viability (AID 720634; calls by dose curve;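 also: human HepG2 liver cancer cells; series mostly up to about 83 µM; nearly all actives have a fitted effect of over 20% in size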)
Outline: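 Luminescence from CellTiter-Glo (ATP content) gave viability in HepG2 cells, read in the same wells as the MMP dye assay after 1 hr compound exposure at 37 C.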

[6] = qHTS assay to test for compound auto fluorescence at 590 nm (red) in HepG2 cells (AID 720674); also: potency is read from the fitted curve at half-maximal effect
Outline: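 We screened compounds on adherent HepG2 cells, incubating them for an hour at 37 C in 5% CO2 before reading emission at 590 nm under 540 nm excitation; values reflect equivalence to Rose Bengal sodium fluorescence.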

[7] = qHTS assay to test for compound auto fluorescence at 535 nm (green) in HepG2 cells (AID 720675); also: potency is read from the fitted curve at half-maximal effect
[8] = qHTS assay to test for compound auto fluorescence at 460 nm (blue) in HEK293 cells (AID 720678)
Outline: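 HEK293 cells (2,000 per well, medium with 10% dialyzed FBS) attached for 4-5 hr at 37C, then received compound and stood overnight at 37C, 5% CO2. Blue fluorescence was read at Ex/Em 405/460 nm and expressed relative to triamterene.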

[9] = qHTS assay to test for compound auto fluorescence at 590 nm (red) in HEK293 cells (AID 720679)
Outline: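 HEK293 cells (2,000/well, medium with 10% dialyzed FBS) attached for 4-5 hr at 37C, received 23 nL compound and were incubated overnight at 37C, 5% CO2. Red fluorescence was then read at 540/590nm Ex/Em, referenced to Rose Bengal sodium.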

[10] = qHTS assay for small molecule disruptors of the mitochondrial membrane potential (AID 720635); also: potency is read from the fitted curve at half-maximal effect
Outline: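 Mitochondrial membrane potential tracked with Mito-MPS dye, red aggregates (ex 540/em 590 nm) against green monomers (ex 490/em 535 nm). Compound treatment 1 hr at 37C, dye 30 min in HepG2.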

SMILES | Potency [1] | Potency [2] | Potency [3] | Potency [4] | Potency [5] | Potency [6] | Potency [7] | outcome [8] | Potency [9] | Potency [10]
CC(C)Oc1ccc2c(=O)c(-c3ccccc3)coc2c1 | inactive | 1.19 µM (active) and 2.66 µM (active) | inactive | inactive | inactive | inactive | inactive | inactive | inactive | 
Nc1ccccc1N | 62.6 µM (active) and 27.3 µM (active) | 2.43 µM (active) | inactive | inactive | inactive | inactive |  | inactive | inactive | 314 nM (active) and 686 nM (active)
O=CCCCC=O | 29.8 µM (active) and 33.2 µM (active) and 61.1 µM (active) | inactive and 59 µM (active) | inactive | inactive | inactive | inactive | inactive | inactive |  | inactive
COC(C)COC(C)COC(C)CO (stereo unspecified) | inactive | inactive | inactive | inactive | inactive | inactive | inactive | inactive | inactive | inactive
COc1cccc2c1C(=O)c1c(O)c3c(c(O)c1C2=O)C[C@@](O)(C(=O)CO)C[C@@H]3O[C@H]1C[C@H](N)[C@H](O)[C@H](C)O1 | inactive and 596 nM (active) and 243 nM (active) | inactive and 376 nM (active) | inactive |  | inactive | inactive | inactive | inactive |  | inactive and 2.73 µM (active)
Cc1cc2nc3c(=O)[nH]c(=O)nc-3n(C[C@H](O)[C@H](O)[C@H](O)CO)c2cc1C |  | inactive | inactive |  | inactive | inactive | 35.5 µM (active) [middle of 4 runs] | inactive |  | 
COC(=O)C1=C(C)NC(C)=C(C(=O)OCCN(C)Cc2ccccc2)C1c1cccc([N+](=O)[O-])c1 (stereo unspecified) |  |  |  |  |  | inactive | inactive | inactive | inactive | 18.8 µM (active)
CCCCCCCCCC(=O)OC |  |  | inactive |  | inactive | inactive | inactive | inactive |  | inactive
c1ccc2cc(Nc3ccc(Nc4ccc5ccccc5c4)cc3)ccc2c1 |  | inactive | inactive | inactive | inactive | inactive | inactive | inactive | inactive | inactive
O=C(COc1ccc(Cl)cc1)N1CCN(Cc2ccc3c(c2)OCO3)CC1 |  | inactive | inactive | inactive | inactive | inactive | inactive | inactive | inactive | inactive
O=C1OC2(c3cc(Br)c(O)c(Br)c3Oc3c2cc(Br)c(O)c3Br)c2c(Cl)c(Cl)c(Cl)c(Cl)c21 |  | inactive | 54.5 µM (active) |  | inactive | 1.41 µM (active) and 7.94 µM (active) | 17.8 µM (active) | inactive |  | 
CCCc1c(OCCCCc2nn[nH]n2)ccc(C(C)=O)c1O |  | inactive | 26.6 µM (active) and inactive |  | inactive | inactive | inactive | inactive |  | 26.6 µM (active)
O=c1oc(=O)c2cc3c(=O)oc(=O)c3cc12 |  |  |  | inactive | inactive | inactive | inactive | inactive | inactive | inactive
Nc1ccc(Nc2ccccc2)cc1 |  |  | inactive | inactive | inactive | inactive | inactive | inactive | inactive | 1.35 µM (active) and inactive
CCCCc1oc2ccccc2c1C(=O)c1cc(I)c(OCCN(CC)CC)c(I)c1 |  | inactive | 26.6 µM (active) and 48.9 µM (active) |  | inactive | inactive | inactive | inactive | inactive | 
CCCC(=O)O |  |  | inactive |  | inactive | inactive | inactive | inactive | inactive | inactive
O=C(O)c1ccccc1Nc1cccc(C(F)(F)F)c1 |  | inactive |  |  | inactive | inactive | inactive | inactive | inactive | 26.6 µM (active) and 43.3 µM (active)
COc1c(Cl)c(Cl)c(Cl)c(Cl)c1Cl |  |  | inactive | inactive | inactive | inactive | inactive | inactive | inactive | 
Oc1ccc(O)cc1 |  |  | 21.1 µM (active) and 13.6 µM (active) and 17.2 µM (active) | inactive | inactive | inactive | inactive | inactive | inactive | inactive
CCCCC/C=C/C=C/C=O |  | inactive | 54 µM (active) |  | inactive | inactive | inactive | inactive | inactive | 60.6 µM (active) and 54.5 µM (active)
NC=O |  | inactive | inactive |  | inactive | inactive | inactive | inactive | inactive | inactive
COc1cc([C@@H]2c3cc4c(cc3[C@H](O)[C@H]3COC(=O)[C@H]23)OCO4)cc(OC)c1OC |  |  | inactive | inactive | inactive | inactive | inactive | inactive | inactive | 150 nM (active) and 76.9 nM (active)

SMILES | Potency [1] | Potency [2] | Potency [3] | Potency [4] | Potency [5] | Potency [6] | Potency [7] | outcome [8] | Potency [9] | Potency [10]
CCCCC(CC)COCC1CO1 (stereo unspecified) |  |  | inactive | inactive | inactive | inactive | inactive | inactive |  | inactive
OC[C@H]1O[C@@H]2O[C@H]3[C@H](O)[C@@H](O)[C@@H](O[C@H]4[C@H](O)[C@@H](O)[C@@H](O[C@H]5[C@H](O)[C@@H](O)[C@@H](O[C@H]6[C@H](O)[C@@H](O)[C@@H](O[C@H]7[C@H](O)[C@@H](O)[C@@H](O[C@H]8[C@H](O)[C@@H](O)[C@@H](O[C@H]1[C@H](O)[C@H]2O)O[C@@H]8CO)O[C@@H]7CO)O[C@@H]6CO)O[C@@H]5CO)O[C@@H]4CO)O[C@@H]3CO |  | inactive | inactive |  | inactive | inactive | inactive | inactive |  | 
COc1ccccc1/C=C/C=O |  | inactive | inactive | inactive | inactive | inactive | inactive | inactive | inactive | inactive
CN(C)C(=N)N=C(N)N |  |  | inactive | inactive | inactive | inactive | inactive | inactive |  | inactive
C/C=C/C(=O)O |  |  | inactive |  |  | inactive | inactive | inactive |  | 
CC(C(=O)O)c1cccc(C(=O)c2ccccc2)c1 (stereo unspecified) | inactive |  |  |  | inactive | inactive | inactive | inactive |  | inactive
S=C(NC1CCCCC1)NC1CCCCC1 |  | inactive |  | inactive | inactive | inactive | inactive | inactive | inactive | 53.4 µM (active) and 54.5 µM (active)
O=C(/C=C/C=C/c1ccc2c(c1)OCO2)N1CCCCC1 |  |  | inactive | inactive | inactive | inactive | inactive | inactive | inactive | 
Cc1ccc2c(n1)Oc1ccc(C(C)C(=O)OCC(=O)N(C)C)cc1C2 (stereo unspecified) |  |  | inactive |  | inactive | inactive | inactive | inactive | inactive | 
CC1=CC2C3CC(C=C3C)C2C1 (stereo unspecified) |  | inactive | inactive | inactive | inactive | inactive | inactive | inactive | inactive | inactive
CCC(C)c1ccccc1O (stereo unspecified) |  | inactive | inactive |  | inactive | inactive | inactive | inactive |  | 54.1 µM (active) and 30.6 µM (active)
c1ccc(Nc2ccccc2)cc1 |  | inactive | inactive | inactive | inactive | inactive | inactive | inactive | inactive | 61.1 µM (active) and 19.3 µM (active)
COC(=O)Nc1nc2ccc(S(=O)c3ccccc3)cc2[nH]1 (stereo unspecified) |  | inactive | inactive |  | inactive | inactive | inactive | inactive | inactive | inactive
Clc1nc(Cl)c(Cl)c(Cl)c1Cl |  | inactive | inactive |  | inactive | inactive | inactive | inactive | inactive | 
CC(C)OC(=O)C(C)(C)Oc1ccc(C(=O)c2ccc(Cl)cc2)cc1 |  |  |  |  |  | inactive | inactive | inactive | inactive | inactive
O=C(c1ccccc1)c1ccccc1O |  |  |  |  | inactive | inactive | inactive | inactive |  | inactive and 61.1 µM (active)
c1cc(N(CC2CO2)CC2CO2)ccc1OCC1CO1 (stereo unspecified) |  |  | 68.7 µM (active) |  | inactive | inactive | inactive | inactive |  | inactive
CC(=O)O[C@]1(C(C)=O)CC[C@H]2[C@@H]3C=C(Cl)C4=CC(=O)[C@@H]5C[C@@H]5[C@]4(C)[C@H]3CC[C@@]21C |  |  | inactive |  |  | inactive | inactive | inactive | inactive | 30.6 µM (active)
O=P(O)(O)O |  |  |  |  | inactive | inactive | inactive | inactive | inactive | inactive
c1ccc2sc(SSN3CCOCC3)nc2c1 |  |  | inactive |  | inactive | inactive | inactive | inactive | inactive | 34.3 µM (active) and 27.3 µM (active)
Cc1ccc(C(=O)c2cc(O)c(O)c([N+](=O)[O-])c2)cc1 |  |  | 23.7 µM (active) and 54.5 µM (active) | 30.6 µM (active) | inactive | inactive | inactive | inactive |  | 26.6 µM (active) and 4.86 µM (active)
O=[N+]([O-])c1ccc2c(c1)Cc1ccccc1-2 |  | inactive | inactive |  |  | inactive | inactive | inactive | inactive | 
